From PubChem BioAssay (Tox21)
“And” between values parts separate entries of the source, which are not always exact repeats. Identical values can stand only once. Inconclusive results are not listed. The source made the active and inactive calls. Unless noted, calls come from the whole dose curve; as a rule, active = well fitted curve in the direction sought with a large enough effect in the repeat runs; inconclusive = weak or mixed curves; inactive = no such curve, though single readings can be large; an effect the other way counts as inactive or inconclusive.

Assays:
[1] = qHTS assay to identify small molecule agonists of the hypoxia (HIF-1) signaling pathway - cell viability counter screen (AID 1224844; calls by dose curve; note: nearly all actives have a fitted effect of over 50% in size; note: potency is the fitted concentration of half-maximal effect)
Procedure, shortened: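 Same wells as the HIF-1 reporter screen; ME-180 cells carrying HRE-bla, 17 hr treatment at 37C; CellTiter-Glo luminescence read after 30 min at room temperature.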

[2] = qHTS assay to identify small molecule agonists of H2AX (AID 1224845; active = well fitted activation curve with a large enough effect in the signal ratio in the repeat runs, not every such curve was filed as active; the % refers to the signal ratio)
Procedure, shortened: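 Wild-type CHO-K1 cells, plated overnight, exposed 3hr at 37C to 15 concentrations (0.76% DMSO final). Lysed, then HTRF anti-pH2AX (S139) cryptate and anti-H2AX-d2 antibodies, 24 hr room temperature; 665/620 nm emission read.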

[3] = qHTS assay to identify small molecule agonists of H2AX - cell viability counter screen (AID 1224847; calls by dose curve; note: nearly all actives have a fitted effect of over 30% in size; note: potency is the fitted concentration of half-maximal effect)
Procedure, shortened: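 CHO-K1 wt, 1000 cells/well, o/n 37C; cpds 15 conc, 3 h 37C, 0.76% DMSO; CellTiter-Glo, 30 min RT, luminescence.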

[4] = qHTS assay to identify small molecule antagonists of the estrogen related receptor (ERR) signaling pathway from Tox21 library (AID 1224848); note: nearly all actives have a fitted effect of over 50% in size; note: potency is the fitted concentration of half-maximal effect
Procedure, shortened: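 Compounds dissolved in DMSO are pin-transferred onto ERR reporter cells (2,000 per well) that have settled for 6 h at 37 C. Plates then incubate 18 h at 37 C before ONE-Glo luciferase reagent and a luminescence read 30 min later.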

[5] = qHTS assay to identify small molecule agonists of the estrogen related receptor (ERR) signaling pathway from Tox21 library (AID 1224849; calls by dose curve; note: nearly all actives have a fitted effect of over 15% in size); conditions: ERR reporter cell line, ONE-Glo luciferase, 18 h
Procedure, shortened: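 Reporter cells (ERR, NTP source) treated with Tox21 10K compounds 18 h, 37 C. Readout: ONE-Glo luminescence, 30 min RT.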

[6] = qHTS RealTime-Glo MT Cell Viability Assay in HepG2 cells - 24 hour (AID 1224867); note: nearly all actives have a fitted effect of over 50% in size; note: potency is the fitted concentration of half-maximal effect
Procedure, shortened: (§1)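 Real-time, nonlytic viability: 600 HepG2 cells/well mixed with NanoLuc enzyme plus prosubstrate; 5 h settle, compound (DMSO) added by pintool; luminescence monitored over 40 h at 37 C.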

[7] = qHTS RealTime-Glo MT Cell Viability Assay in HEK293 cells - 32 hour (AID 1224868); note: nearly all actives have a fitted effect of over 50% in size; note: potency is the fitted concentration of half-maximal effect
Procedure, shortened: (§2)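 Cells + reagent dispensed (600 cells/well, HEK293) → 5 h at 37 C/5% CO2 → 23 nL compound in DMSO pinned → 40 h at 37 C → luminescence read at 0, 8, 16, 24, 32, 40 h.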

[8] = A CellTox Green Cytotoxicity Assay to monitor cytotoxicity in HEK293 cells - 0 hour (AID 1224869); note: nearly all actives have a fitted effect of over 50% in size; note: potency is the fitted concentration of half-maximal effect
Procedure, shortened: (§3)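 Homogeneous no-lysis format: HEK293 cell suspension mixed with CellTox Green reagent, seeded, incubated 5 h at 37 C/5% CO2, then dosed by pintool with compound in DMSO.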

[9] = qHTS RealTime-Glo MT Cell Viability Assay in HepG2 cells - 40 hour (AID 1224870); note: nearly all actives have a fitted effect of over 50% in size; note: potency is the fitted concentration of half-maximal effect
Procedure, shortened: (§4)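 HepG2 cells (600/well) mixed with RealTime-Glo MT reagent, settled 5 h at 37 C/5% CO2 before compound addition. Nonlytic NanoLuc luminescence from viable-cell prosubstrate reduction read repeatedly during 40 h treatment at 37 C.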

[10] = qHTS RealTime-Glo MT Cell Viability Assay in HEK293 cells - 16 hour (AID 1224872); note: nearly all actives have a fitted effect of over 50% in size; note: potency is the fitted concentration of half-maximal effect
Procedure, shortened: as §2

[11] = qHTS RealTime-Glo MT Cell Viability Assay in HepG2 cells - 8 hour (AID 1224873); note: nearly all actives have a fitted effect of over 55% in size; note: potency is the fitted concentration of half-maximal effect
Procedure, shortened: as §4

[12] = qHTS RealTime-Glo MT Cell Viability Assay in HEK293 cells - 40 hour (AID 1224874); conditions: RealTime-Glo luminescence; max response: active compounds read low; note: nearly all actives have a fitted effect of over 50% in size; note: potency is the fitted concentration of half-maximal effect
Procedure, shortened: (§5)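 Measured as luminescence from the same continuously cultured HEK293 wells at successive time points (0, 8, 16, 24, 32, 40 h) after compound addition. Reagent present from seeding; dosing at 5 h; incubation 37 C.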

[13] = A CellTox Green Cytotoxicity Assay to monitor cytotoxicity in HepG2 cells - 16 hour (AID 1224876); note: nearly all actives have a fitted effect of over 45% in size; note: potency is the fitted concentration of half-maximal effect
Procedure, shortened: (§6)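 Fluorescent DNA-binding dye, 600 HepG2 cells/well, 5 h preincubation then compound in DMSO; same plates read at 0–40 h, 37 C.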

[14] = qHTS RealTime-Glo MT Cell Viability Assay in HepG2 cells - 32 hour (AID 1224877); note: nearly all actives have a fitted effect of over 55% in size; note: potency is the fitted concentration of half-maximal effect
Procedure, shortened: as §1

[15] = A CellTox Green Cytotoxicity Assay to monitor cytotoxicity in HepG2 cells - 24 hour (AID 1224878); note: nearly all actives have a fitted effect of over 45% in size; note: potency is the fitted concentration of half-maximal effect
Procedure, shortened: as §6

[16] = A CellTox Green Cytotoxicity Assay to monitor cytotoxicity in HepG2 cells - 40 hour (AID 1224879); note: nearly all actives have a fitted effect of over 40% in size; note: potency is the fitted concentration of half-maximal effect
Procedure, shortened: as §6

[17] = qHTS RealTime-Glo MT Cell Viability Assay in HEK293 cells - 0 hour (AID 1224880); note: top concentration of the series differs between compounds; nearly all actives have a fitted effect of over 45% in size
Procedure, shortened: as §5

[18] = A CellTox Green Cytotoxicity Assay to monitor cytotoxicity in HEK293 cells - 40 hour (AID 1224871); note: nearly all actives have a fitted effect of over 45% in size; note: potency is the fitted concentration of half-maximal effect
Procedure, shortened: as §3

[19] = A CellTox Green Cytotoxicity Assay to monitor cytotoxicity in HEK293 cells - 24 hour (AID 1224875); note: nearly all actives have a fitted effect of over 45% in size; note: potency is the fitted concentration of half-maximal effect
Procedure, shortened: as §3

[20] = qHTS assay to identify small molecule agonists of the hypoxia (HIF-1) signaling pathway (AID 1224846; active = well fitted activation curve with a large enough effect in the signal ratio in the repeat runs, not every such curve was filed as active; the % refers to the signal ratio)
Procedure, shortened: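 In ME-180 cells bearing an HRE-bla construct, 17 h treatment with DMSO-dissolved compounds at 37C was followed by CCF4-AM loading to quantify reporter induction.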
% is set by controls: 0 for no effect and ±100 for the full control effect.

CC(N=C(NC#N)Nc1ccncc1)C(C)(C)C (stereo not given)
inactive: Potency [1] | Potency [2] | Potency [3] | Potency [4] | activity change, positive = activation ([5]; at 42.5 µM (top of the series)) -15.5% | Potency [6] | Potency [7] | Potency [8] | Potency [9] | Potency [10] | Potency [11] | max response [12] -0.652% | Potency [13] | Potency [14] | Potency [15] | Potency [16] | Potency [17]

COc1ccc2c(c1)c(CC(=O)OC/C=C(\C)CC/C=C(\C)CCC=C(C)C)c(C)n2C(=O)c1ccc(Cl)cc1
inactive: Potency [1] | Potency [2] | Potency [3] | Potency [4] | activity change, positive = activation ([5]; at 42.5 µM (top of the series)) -0.248% | Potency [6] | Potency [7] | Potency [8] | Potency [9] | Potency [10] | max response [12] -0.256% | Potency [14] | Potency [15] | Potency [17]

C#CC1(O)CC[C@H]2[C@@H]3CCC4=CCCC[C@@H]4[C@H]3CC[C@@]21C (stereo not given in full)
inactive: Potency [2] | activity change, positive = activation ([5]; at 42.5 µM (top of the series)) -49.7% | activity change, positive = activation ([5]; at 92.4 µM (top of the series)) -45.9% | Potency [8] | Potency [17]
active: Potency [1] 21.9 µM and 15.1 µM | Potency [3] 89.8 µM | Potency [4] 61.1 µM and 26.6 µM | Potency [6] 21.3 µM | Potency [7] 17.4 µM and 19 µM | Potency [18] 34.7 µM and 21.3 µM | Potency [10] 19.5 µM and 21.3 µM | Potency [11] 21.3 µM | Potency [12] 19.5 µM and 19 µM | Potency [19] 21.9 µM and 21.3 µM | Potency [14] 23.9 µM | Potency [15] 34.7 µM and 19 µM | Potency [16] 38.9 µM and 21.3 µM

[Cu+]
inactive: Potency [1] | Potency [2] | Potency [8] | Potency [18] | Potency [10] | Potency [11] | Potency [19] | Potency [15] | Potency [16] | Potency [17]
active: Potency [9] 34.7 µM | Potency [14] 49 µM

C=CC(=O)Nc1cc2c(Nc3ccc(F)c(Cl)c3)ncnc2cc1OCCCN1CCOCC1
active: Potency [1] 23.9 µM | Potency [4] 16.8 µM | Potency [6] 8.49 µM | Potency [7] 9.52 µM | Potency [9] 10.7 µM | Potency [18] 10.7 µM | Potency [10] 10.7 µM | Potency [12] 9.52 µM | Potency [19] 19 µM | Potency [13] 21.3 µM | Potency [14] 9.52 µM | Potency [15] 10.7 µM
inactive: Potency [2] | activity change, positive = activation ([5]; at 42.5 µM (top of the series)) -63.1% | Potency [8]

OC12N=C(c3ccccc3)SC1Cc1cc(Cl)ccc12 (stereo not given)
inactive: Potency [1] | Potency [2] | Potency [20] | Potency [4] | Potency [8] | Potency [9] | Potency [18] | Potency [11] | Potency [13] | Potency [14]
active: activity change, positive = activation ([5]; at 92.4 µM (top of the series)) 47.6%

Cc1nc(-c2ccc(Cl)cc2)oc1COC(C)(C)C(=O)O
inactive: Potency [1] | Potency [20] | Potency [3] | Potency [4] | activity change, positive = activation ([5]; at 42.5 µM (top of the series)) 0.637% | Potency [6] | Potency [7] | Potency [8] | Potency [9] | Potency [18] | Potency [10] | Potency [11] | max response [12] 0.172% | Potency [19] | Potency [13] | Potency [14] | Potency [15] | Potency [16] | Potency [17]

Cc1nc2n(c(=O)c1CCN1CCC(c3noc4cc(F)ccc34)CC1)CCCC2
active: Potency [7] 3.79 µM | Potency [10] 3.01 µM | Potency [12] 3.01 µM
inactive: Potency [1] | Potency [2] | Potency [3] | Potency [6] | Potency [8] | Potency [9] | Potency [18] | Potency [11] | Potency [19] | Potency [13] | Potency [14] | Potency [15] | Potency [17]

CCc1oc2ccccc2c1C(=O)c1cc(I)c(O)c(I)c1
inactive: Potency [1] | Potency [2] | Potency [6] | Potency [7] | Potency [8] | Potency [9] | Potency [18] | Potency [10] | Potency [11] | max response [12] -23.8% | Potency [19] | Potency [13] | Potency [14] | Potency [15] | Potency [16]

O=C1CCCCCCCCCCCCCCCO1
inactive: Potency [1] | Potency [20] | Potency [3] | Potency [4] | activity change, positive = activation ([5]; at 92.4 µM (top of the series)) -5.05% | Potency [6] | Potency [7] | Potency [9] | Potency [10] | Potency [11] | max response [12] 4% | Potency [14] | Potency [17]
active: Potency [8] 24.5 µM | Potency [19] 24.5 µM | Potency [13] 43.6 µM | Potency [15] 43.6 µM | Potency [16] 43.6 µM

O=C(Oc1ccccc1)Oc1ccccc1
active: Potency [9] 34.5 µM | Potency [14] 48.8 µM
inactive: Potency [1] | Potency [20] | Potency [3] | Potency [4] | activity change, positive = activation ([5]; at 92.4 µM (top of the series)) -11.4% | Potency [7] | Potency [8] | Potency [18] | Potency [10] | Potency [11] | max response [12] -21% | Potency [13] | Potency [15] | Potency [16] | Potency [17]

CCCC[P+](C)(CCCC)CCCC
inactive: Potency [1] | Potency [20] | Potency [3] | Potency [6] | Potency [8] | Potency [9] | Potency [10] | Potency [11] | Potency [19] | Potency [13] | Potency [14] | Potency [15] | Potency [16] | Potency [17]

CCOc1ccc2ccccc2c1C(=O)N[C@@H]1C(=O)N2[C@@H]1SC(C)(C)[C@@H]2C(=O)O
inactive: Potency [1] | Potency [20] | Potency [3] | Potency [4] | activity change, positive = activation ([5]; at 42.5 µM (top of the series)) -0.57% | Potency [7] | Potency [8] | Potency [18] | Potency [10] | Potency [11] | max response [12] 1.12% | Potency [19] | Potency [13] | Potency [14] | Potency [15] | Potency [16] | Potency [17]

[Cl][Pt-2]([Cl])([Cl])[Cl]
inactive: Potency [1] | Potency [20] | Potency [3] | Potency [4] | activity change, positive = activation ([5]; at 92.4 µM (top of the series)) -8.8% | Potency [6] | Potency [8] | Potency [9] | Potency [18] | Potency [11] | Potency [19] | Potency [13] | Potency [14] | Potency [15] | Potency [16]

C#C[C@]1(O)CC[C@H]2[C@@H]3[C@H](C)CC4=C(CCC(=O)C4)[C@H]3CC[C@@]21C
inactive: Potency [1] | Potency [20] | activity change, positive = activation ([5]; at 42.5 µM (top of the series)) -32.4% | Potency [6] | Potency [7] | Potency [8] | Potency [9] | Potency [18] | Potency [10] | Potency [11] | max response [12] -25.5% | Potency [19] | Potency [13] | Potency [14] | Potency [15] | Potency [16]
active: Potency [4] 23.7 µM
